Source: PubChem BioAssay AID2676 (National Center for Advancing Translational Sciences (NCATS), 2010)
Out of some 370,000 compounds screened, about 1,100 (0.3%) were called active. Not shown: some 1% with an inconclusive outcome. Calls come from the whole dose curve; as a rule, active = well fitted activation curve with a large enough effect; inconclusive = small, poorly fitted or top-dose-only effect; inactive = flat fitted curve, though single readings scatter. The full list was thinned out, with actives kept by preference.

target: Relaxin receptor 1 (Homo sapiens) (UniProt Q9HBX9); experiment: qHTS Assay for Agonists of the Relaxin Receptor RXFP1; details: HEK293T-RXFP1 cAMP TR-FRET, 30 min; series mostly up to 57.5 µM; activation: at the top concentration; note: nearly all actives have a fitted effect of over 60% in size
Sequence (Q9HBX9 whole entry, looked up): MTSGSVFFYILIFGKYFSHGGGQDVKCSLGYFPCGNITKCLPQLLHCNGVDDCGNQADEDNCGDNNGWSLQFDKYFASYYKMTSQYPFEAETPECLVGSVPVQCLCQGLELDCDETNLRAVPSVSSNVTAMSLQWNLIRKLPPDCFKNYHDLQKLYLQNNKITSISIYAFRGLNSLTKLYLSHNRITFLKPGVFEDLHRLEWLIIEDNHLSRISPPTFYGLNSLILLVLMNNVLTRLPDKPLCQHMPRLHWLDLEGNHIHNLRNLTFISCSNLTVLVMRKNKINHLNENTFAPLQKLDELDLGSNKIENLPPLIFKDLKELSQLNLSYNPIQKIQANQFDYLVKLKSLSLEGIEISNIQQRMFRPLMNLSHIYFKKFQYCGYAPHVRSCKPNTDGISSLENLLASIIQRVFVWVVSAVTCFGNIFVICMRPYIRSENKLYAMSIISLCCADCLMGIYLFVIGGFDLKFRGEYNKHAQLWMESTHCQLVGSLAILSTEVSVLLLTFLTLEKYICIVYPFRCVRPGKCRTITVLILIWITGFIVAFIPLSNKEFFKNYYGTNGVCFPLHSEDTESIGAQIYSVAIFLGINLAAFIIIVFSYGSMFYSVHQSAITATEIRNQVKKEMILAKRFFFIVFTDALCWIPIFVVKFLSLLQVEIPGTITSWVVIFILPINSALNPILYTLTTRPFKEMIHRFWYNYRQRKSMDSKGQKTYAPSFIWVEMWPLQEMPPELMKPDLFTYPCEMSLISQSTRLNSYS
Text: NIH Chemical Genomics Center [NCGC] NIH Molecular Libraries Probe Production Centers Network [MLPCN] MLPCN Grant: R03 MH085705-01A1 Assay Submitter (PI): Alexander Agoulnik NCGC Assay Overview: The relaxin hormone is involved in the variety of biological functions in normal tissues and diseases. The role of relaxin is well-established in female reproduction and parturition, mammary gland and endometrial development, maintenance of myometrial quiescence during pregnancy. Relaxin signaling through its G protein-coupled receptor (GPCR) RXFP1 results in ECM remodeling through regulation of collagen deposition, cell invasiveness, proliferation and overall tissue homeostasis. […] Recombinant human relaxin (rhRlx) is currently being tested in clinical trials as a protective agent in congestive heart failure, in treating severe preeclampsia, and as an anti-fibrotic agent in systemic sclerosis. Upon relaxin binding RXFP1 activation leads to the activation of adenylate cyclase (AC) via Gs. cAMP will activate PKA, which phosphorylates many signaling proteins. Thus, detection of cAMP increase is an easy and reliable indication of relaxin receptor activation. To screen for agonists of the relaxin receptor, a HEK293T cell line stably transfected with RXFP1 was used. RXFP1 activation was assayed by changes in cAMP levels as detected with a time-resolved fluorescence energy transfer (TR-FRET) cAMP detection kit.
NCGC Assay Protocol Summary: This is a cell-based assay for cAMP second messenger response to screen for agonists of the RXFP1 receptor. The assay was conducted in the presence of a PDE4 inhibitor (Ro 20174). The cells were lysed and the cAMP levels were measured with a TR-FRET cAMP kit. Presence of cAMP in the cell lysate disrupts binding between the cryptate-labeled anti-cAMP and d2-labeled cAMP pair, leading to a decrease in the TR-FRET signal. Data were normalized to the controls for basal activity (buffer only) and 100% activity (29 nM porcine relaxin). The EC50 values were determined from concentration-response data modeled with the standard Hill equation 1536-well assay protocol for the HEK293 RXFP1 cAMP assay: (1) Add 3 ul HEK293 RXFP1 cell culture. 2000 cells/well in DMEM/F12, 10% FBS, 1x Pen/Strep (dispensed offline with MultiDrop Combi). (2) Incubate 16-24 hr at 37C, 5% CO2. (3) Add 1 ul 400uM Ro20174 in DPBS, 0.05% BSA, 0.005% Tween 20. (3) Add 23 nl compounds in DMSO solution. Final concentration was 0.5 - 58 uM. (4) Incubate 30 min at 37C, 5% CO2. (5) Add 1 ul cAMP-d2 in lysis buffer (HTRF cAMP HiRange kit, CisBio). (6) Add 1 ul anti-cAMP antibody-cryptate in lysis buffer (HTRF cAMP HiRange kit, CisBio). (7) Incubate 30 min at room temperature. (6) Detect the assay plate in a ViewLux plate reader (PerkinElmer) with Ex=320 nm, Em1=615 nm and Em2=665 nm. Keywords: relaxin, RXFP1, RXFP2, G-protein coupled receptor, cAMP, agonist, high throughput screening, MLSMR, MLSCN, NIH Roadmap, qHTS and NCGC
% is set by controls: 0 for no effect and ±100 for the full control effect; potency is the fitted concentration of half-maximal effect.

activation, inactive:
CCc1cc2c(cc3c(=O)n(CC(=O)NCc4cccc(Cl)c4)nc(CC)n32)s1 12.2%
Cc1ccc(-n2ncc3c(N4CCC(C(N)=O)CC4)ncnc32)cc1 16.5%
COC(=O)c1ccc(NC(=O)CCc2c(C)nc3c(c(C)nn3-c3ccc(C)cc3)c2C)cc1 -1.04%
CCCCOc1ccc(CN2C(=O)C(=O)c3cc(Br)cc(C)c32)cc1OC 0.139%
CCOc1ccccc1CNC(=O)Nc1cn(CC(C)C)c(=O)c2ccccc12 -0.657%
CN(Cc1ccccc1)C(=O)c1cn(C)c2ccc(S(=O)(=O)N3CCCCC3)cc2c1=O -0.519%
Cc1ccccc1CNC(=O)Cn1c(C)c2cnn(-c3ccccc3)c(=O)c2c1C 1.46%
Cc1ccc2oc3c(c(=O)c2c1)C(c1ccc(O)cc1)N(Cc1ccc2c(c1)OCO2)C3=O (configuration not stated) -0.0237%
CCCCOc1ccc(CNC(=O)c2ccc3c(c2)N(C)C(=O)C2CCCCN32)cc1 (configuration not stated) -0.99%
COc1cccc(C(=O)N(Cc2cccc(Cl)c2)Cc2ccco2)c1 1.03%
Cc1ccc(Cl)cc1N(C)C(=O)C1CCCN(c2ncnc3onc(-c4ccc(F)cc4)c23)C1 (configuration not stated) 0.553%
COc1cccc(-n2c(=O)c3c(C)c(C(=O)N(C)C)sc3n(Cc3cccc(C)c3)c2=O)c1 2.04%
CCOc1ccc2oc(=O)cc(CN3CCN(C(=O)c4ccc(F)cc4)CC3)c2c1 1.02%
Cc1ccc(-c2nn(CCC(=O)Nc3ccc(OC(F)(F)F)cc3)c(=O)c3ccccc23)cc1 6.25%
CC1=C(c2ccc(F)cc2)S(=O)(=O)N=C1N1CCC(C(=O)NCCc2ccccc2C)CC1 2.67%
O=C(NCCc1ccccc1)c1cnc2sc(N3CCCC3)nn2c1=O 8.9%
CN(CC(=O)Nc1ccc(F)c(F)c1F)C(=O)Cn1cnc2c1c(=O)n(C)c(=O)n2C 9.55%
O=C(Nc1ccc(Br)cc1)c1cc2nc(-c3ccccc3)cc(-c3ccccc3)n2n1 3.76%
COc1ccc2c(c1)CCc1c(C(=O)Nc3cc(C)ccc3O)noc1-2 -4.18%
O=C(NCCCc1ccccc1)c1ccc2c(c1)sc1nc(-c3ccc(F)cc3)cn12 -1.38%
CCCCN1C(=O)c2[nH]nc(-c3ccccc3O)c2C1c1cccc(OCc2ccccc2)c1 (configuration not stated) 1.42%
COc1ccc(N2CCN(C3=NS(=O)(=O)C(c4cccc(Br)c4)=C3C)CC2)cc1 -0.541%
CCCCN1CC(c2nc3ccccc3n2CCCCOc2ccc(C)cc2C)CC1=O (configuration not stated) -4.27%
CCOC(=O)c1c(NC(=O)COc2cc(C)ccc2C(C)C)sc(C)c1C 2.49%
CCOc1cccc(CC(=O)N2CCc3c([nH]c4ccccc34)C2c2ccc(OC)cc2)c1OCC (configuration not stated) 4.11%
COc1ccc(Cn2ccnc2SCC(=O)NCc2ccco2)cc1 2.97%
COc1cc(Cl)c(NC(=O)C(NS(=O)(=O)c2cccs2)C(C)C)c(OC)c1 (configuration not stated) -2.63%
Cc1cccc(NC(c2cccc(F)c2)c2ccc3ccc(C)nc3c2O)n1 (configuration not stated) 1.58%
O=C(Cn1c(=O)n(-c2ccc(F)cc2)c(=O)c2sccc21)Nc1cccc(C(F)(F)F)c1 0.102%
CCOc1ccc(CCNC(=O)CN(c2ccc(C)cc2)S(=O)(=O)N(C)C)cc1OCC 2%
O=C(NC1CC(=O)N(c2ccc(F)cc2)C1)c1ccc(S(=O)(=O)N2CCCC2)cc1 (configuration not stated) 1.57%
CCOc1ccc(C(=O)Nc2ccc3nc4c(c(Nc5ccccc5OC)c3c2)CCCC4)cc1 -0.31%
COc1ccc(C)cc1N(C)C(=O)c1c(C)oc2ncnc(N3CCOCC3)c12 -3.68%
CCCNc1ncnc2c1c(-c1ccccc1)cn2-c1ccc(OCC)cc1 4.06%
Cc1c(-c2nsc(NC(=O)c3cccc(Cl)c3)n2)nnn1-c1ccccc1C(F)(F)F -0.886%
Cc1ccc2nc3c(cc(C(=O)NC4CCCCC4)c(=N)n3C(C)C)c(=O)n2c1 5.26%
COc1ccc(S(=O)(=O)N2CCOCC2)cc1NC(=O)CSc1cc(C)ccc1C -2%
C=Cc1ccc(Cn2c(C(=O)O)c(CNC3CCCC3)c3ccc(C)cc32)cc1 0.0544%
CC1=C(C(=O)N2CCN(c3cccc(C(F)(F)F)c3)CC2)C2(CCCCC2)OC1=O -0.574%
CCC(Sc1nc2n[nH]c(C)c2c(=N)n1-c1ccccc1Cl)C(=O)N(CC)CC (configuration not stated) 3.81%
COc1cccc(CNC(=O)Cn2c(=O)c3cccn3c3ccc(F)cc32)c1OC 2.2%
CCOc1ccccc1NC(=O)Cn1c(=O)n(Cc2ccccc2)c(=O)c2c(C)c(C(=O)N(C)C)sc21 2.17%
COc1ccc(-n2c(SCC(N)=O)nc3c(oc4ccccc43)c2=O)cc1 0.504%
COc1ccc2oc(-c3ccc(C)c(NC(=O)c4sc5ccccc5c4Cl)c3)nc2c1 2.29%
Cc1nn(Cc2ccc(F)cc2)c(C)c1NC(=O)c1cc(CC(C)C)on1 -1.08%

Potency, active:
COc1ccc(S(=O)(=O)N2CCOCC2)cc1NC(=O)CSc1ncnc2ccccc12 15.8 µM
Cn1c(=O)c2c(ncn2CC(=O)N/N=C/c2cn[nH]c2-c2ccc(F)cc2)n(C)c1=O 14.1 µM
